Sampled rows, rich in hits. Any-hit rate of the full collection: about 2.5%.
GRK2 aptamer HTS: human GRK2 inhibition via aptamer displacement | AID 488847 | bead flow cytometry, FAM-aptamer displacement from GRK2 | 330,000 tested, 0.59% active | inhibition of aptamer binding, % at 10 µM;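 active means inhibition of aptamer binding above 40%, roughly 3 SD of noise, on plates passing a quality check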;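 further: median bead fluorescence of bound FAM aptamer so fluorescent compounds give negative values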
Target sequence (P25098 whole entry, looked up): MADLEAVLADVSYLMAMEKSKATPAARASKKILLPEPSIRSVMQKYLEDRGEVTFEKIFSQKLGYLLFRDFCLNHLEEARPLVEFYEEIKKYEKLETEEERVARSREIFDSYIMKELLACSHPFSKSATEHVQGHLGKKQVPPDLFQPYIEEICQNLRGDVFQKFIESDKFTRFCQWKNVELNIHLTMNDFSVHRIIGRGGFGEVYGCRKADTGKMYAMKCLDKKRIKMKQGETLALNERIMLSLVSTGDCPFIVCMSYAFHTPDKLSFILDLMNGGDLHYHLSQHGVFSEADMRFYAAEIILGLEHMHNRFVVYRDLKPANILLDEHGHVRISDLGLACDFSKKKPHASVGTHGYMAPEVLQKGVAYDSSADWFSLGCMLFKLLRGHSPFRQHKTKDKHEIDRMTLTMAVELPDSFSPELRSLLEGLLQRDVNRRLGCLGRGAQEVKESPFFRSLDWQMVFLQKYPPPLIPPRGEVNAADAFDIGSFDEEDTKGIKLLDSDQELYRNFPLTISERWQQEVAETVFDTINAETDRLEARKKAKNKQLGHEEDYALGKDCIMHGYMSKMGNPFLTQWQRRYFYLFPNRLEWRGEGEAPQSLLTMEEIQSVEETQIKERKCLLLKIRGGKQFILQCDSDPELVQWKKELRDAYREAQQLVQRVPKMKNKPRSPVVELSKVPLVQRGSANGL
MEKK2mut PB1 HTS: signal of MEK5 binding to mutant human MEKK2 PB1 domain; bead flow cytometry, Alexa488-MEK5 binding to MEKK2 mutant; percent response, % at 10 µM; 290,000 tested, 0.35% active; AID 1530; in the data active means percent response above about 24%, passing the limit was not always enough
MEKK3 PB1 HTS: raises or lowers MEK5 binding to the human MEKK3 PB1 domain; Q99759; bead-based flow cytometry, Alexa488-MEK5 binding to MEKK3; actives lie on both sides; 0 = blocked by unlabeled MEK5, 100 = vehicle; binding response (% of control), % at 10 µM; 290,000 tested, 1.4% active; AID 1529;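 active means binding response more than 3 SD above or below the average of its plate-row segment, actives on both sides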;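 further: Alexa488 bead fluorescence after subtracting the streptavidin-only scavenger bead signal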
MEKK2wt PB1 HTS: raises or lowers MEK5 binding to wildtype human MEKK2 PB1 domain | bead flow cytometry, Alexa488-MEK5 binding to MEKK2 WT; actives lie on both sides | AID 1531 | 290,000 tested, 1.1% active | binding response (% of control), % at 10 µM; in the data active means binding response below about 67% or above about 130%
GRK2 CP1: human GRK2 inhibition confirmation, cherry pick 1 | shares compounds with GRK2 aptamer HTS | 2,000 tested, 4% active | AID 504451 | aptamer displacement, % at 10 µM | bead-bound GRK2, FAM-aptamer displacement, flow cytometry;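 active means aptamer displacement above 40%, near three times the noise of non-fluorescent compounds, on plates passing quality checks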;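 further: negative values mostly reflect intrinsic compound fluorescence rather than true enhancement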
Aptamer quench SP: aptamer fluorescence quenching in GRK2 counter-screen; shares compounds with GRK2 aptamer HTS; Carboxyfluorescein RNA aptamer on beads, flow cytometry quenching; stronger effect = lower value; fluorescence response (% of DMSO), % at 10 µM; 2,000 tested, under 10 active; AID 504580;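 active means compounds that quench the bead-bound fluorescent RNA probe, cutting fluorescence to under half of the solvent control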;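 further: counterscreen run without GRK2 so only probe quenching by compound is measured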
Each line names hits and unclear results; the compound was inactive in the other large screens (follow-up assays come after a bar, where shown).

CCOC(=O)C1=C(C)NC(C)=C(C(=O)OC)C1c1cccc(Cl)c1Cl (stereo not given)	none | GRK2 CP1 inactive | Aptamer quench SP inactive
C=CCNC(=O)c1onc(CSc2ccc(F)c(F)c2)c1C(=O)NCC=C	GRK2 aptamer HTS 53 | GRK2 CP1 inactive | Aptamer quench SP inactive
CCCN1CCN(CCCNC(=S)Nc2ccc3nc(N4CCN(CC)CC4)cc(C)c3c2)CC1	none
Cc1c(/C=N\NC(=O)c2c[nH]c3ccccc23)cnn1C	GRK2 aptamer HTS 99 | GRK2 CP1 inactive | Aptamer quench SP inactive
COc1cccc(Oc2ccc(N/C=C/C(=O)C(C)(C)C)cc2)c1	GRK2 aptamer HTS 88 | GRK2 CP1 inactive | Aptamer quench SP inactive
CCCN1CNC(=S)N(Cc2ccccc2)C1	none
CC(=O)c1ccc(NC(=S)Nc2cccc(Cl)c2C)cc1	none
CCN(CC)c1ccc(NC(=O)c2cc3c(OC)cccc3[nH]2)cc1	none | GRK2 CP1 inactive | Aptamer quench SP inactive
CCn1cc(/C=N\NC(=O)c2c[nH]c3ccccc23)c(C)n1	none
CCN(CC(=O)Nc1c(F)cccc1F)C(=O)CCCc1cccs1	none (no result: MEKK2mut PB1 HTS, MEKK3 PB1 HTS, MEKK2wt PB1 HTS)
CCC(C)NC(=O)CNC(=O)c1nn(-c2ccc(OC)c(Cl)c2)c(=O)c2ccccc12 (stereo not given)	none | GRK2 CP1 inactive | Aptamer quench SP inactive
O=C(CNC(=O)c1ccc(Cl)cc1Cl)OCC(=O)N1CCCC1=O	none (no result: MEKK2mut PB1 HTS, MEKK3 PB1 HTS, MEKK2wt PB1 HTS)
CC(=O)c1cccc(NC(=O)c2c(C)nn(-c3ccccc3)c2Cl)c1	none | GRK2 CP1 inactive | Aptamer quench SP inactive
Cn1cc(C(=O)c2ccc(Cl)cc2Cl)cc1C(=O)N/N=C(\N)COc1ccccc1	GRK2 aptamer HTS 58 | GRK2 CP1 inactive | Aptamer quench SP inactive
CN(C)CCCNC1=CC(=O)CC(c2ccccc2)C1 (stereo not given)	GRK2 aptamer HTS 80 | GRK2 CP1 inactive | Aptamer quench SP inactive
O=C(O)CC/C(=N\Nc1ccc([N+](=O)[O-])cc1)c1ccccc1	none
CCc1ccc(-c2cc(C(=O)NCc3ccccn3)c3ccccc3n2)cc1	none
Nc1[nH]ncc1-c1ccc(Cl)cc1	GRK2 aptamer HTS 99 | GRK2 CP1 inactive | Aptamer quench SP inactive
Cc1ccc2nc(-c3cccc(Br)c3)cc(C(=O)NC3=NCCS3)c2c1	none
CCN(CC)S(=O)(=O)c1ccc(C(=O)OC2CCCCC2CN(C)C)cc1 (stereo not given)	GRK2 aptamer HTS 70 | GRK2 CP1 inactive | Aptamer quench SP inactive
COc1ccccc1OCc1nc(-c2cccc([N+](=O)[O-])c2)no1	none
CC(=O)c1cccc(NC(=O)c2cc(-c3ccc(C)cc3)on2)c1	none | GRK2 CP1 inactive | Aptamer quench SP inactive
CNc1snc(C)c1C(=O)OCC(=O)c1ccc(Cl)cc1	GRK2 aptamer HTS 51 (no result: MEKK2mut PB1 HTS, MEKK3 PB1 HTS, MEKK2wt PB1 HTS) | GRK2 CP1 inactive | Aptamer quench SP inactive
COc1cc2nc(-c3cccs3)oc(=O)c2cc1OC	GRK2 aptamer HTS 74 | GRK2 CP1 inactive | Aptamer quench SP inactive
COc1ccccc1N(CC(=O)NCc1ccco1)S(=O)(=O)c1ccc(C)cc1	GRK2 aptamer HTS 46 | GRK2 CP1 inactive | Aptamer quench SP inactive
CC1Cc2ccccc2N1C(=O)c1cc2cccnc2n(C)c1=O (stereo not given)	none (no result: MEKK2mut PB1 HTS, MEKK3 PB1 HTS, MEKK2wt PB1 HTS)
CC1CCC(NC(=O)c2cc(S(=O)(=O)N(C)C)ccc2N2CCCC2)CC1 (stereo not given)	none (no result: MEKK2mut PB1 HTS, MEKK3 PB1 HTS, MEKK2wt PB1 HTS)
Cc1cc(-n2c(C)cc(C(=O)CSc3nncn3C(C)C)c2C)no1	none (no result: MEKK2mut PB1 HTS, MEKK3 PB1 HTS, MEKK2wt PB1 HTS)
COC(=O)Nc1ccc(S(=O)(=O)N2CCN(c3ccc(F)cc3)CC2)cc1	GRK2 aptamer HTS 50 | GRK2 CP1 inactive | Aptamer quench SP inactive
Cc1ccc(S(=O)(=O)N(Cc2cc3cccc(C)c3[nH]c2=O)c2ccccc2)cc1	none
COc1ccc(CCNC(=O)CN(c2ccccc2OC)S(C)(=O)=O)cc1OC	none
Cc1ccc(S(=O)(=O)Oc2cccc(N3C(=O)C4CC=CCC4C3=O)c2)cc1 (stereo not given)	GRK2 aptamer HTS 71.0 | GRK2 CP1 inactive | Aptamer quench SP inactive
O=C(O)CCNc1ccc(NCCC(=O)O)c2c1C(=O)c1ccccc1C2=O	GRK2 aptamer HTS 42 | GRK2 CP1 inactive | Aptamer quench SP inactive
C=CCn1c(=O)c2ccccc2n2c(=S)[nH]nc12	GRK2 aptamer HTS 98 | GRK2 CP1 inactive | Aptamer quench SP inactive
